Data on 64 compounds can be found in article PMC4552634, “A New Set of Chemical Starting Points with Plasmodium falciparum Transmission-Blocking Potential for Antimalarial Drug Discovery” (PLoS ONE, 2015).

As usually defined, the % Inhibition is the relative decrease from the control value, in per cent.

The campaign covered roughly 13,000 compounds. About 3,200 (25%) showed an effect of 50% or more. The list shows a part of the results.

In the test the test system is P. falciparum stage V gametocytes. Further details: BacTiter-Glo ATP luminescence viability of purified stage V gametocytes in 384-well plates, per cent inhibition versus DMSO. The note with it: 48 h, 5 µM; inhibitor.
As to `CN(C)CCNc1nccc(N2CCc3ncnc(Nc4ccc(OCc5cccc(F)c5)c(Cl)c4)c3C2)n1` [TCMDC-135405], the “% Inhibition” value is reported as 71.57%.
Take `CC1(C)N=C(N)N=C(N)N1OCCCOc1cccc(Cl)c1` [TCMDC-131762]: the “% Inhibition” value is 16.24%.
The result for `O=C(Nc1ccc(OC2CCN(Cc3ccccc3)C2)c(Cl)c1)c1cccs1` (stereo not drawn) [TCMDC-133970] reads 30.53%; that for `Cc1cccc2c(N=NC(=S)N(C)C)c(O)[nH]c12` [TCMDC-137626], -58.93%.
The result for `O=C(/C=C/c1ccc(Cl)c(Cl)c1)NCCCCCCN1CCCN(C(=O)Nc2cccc(C(F)(F)F)c2)CC1` [TCMDC-135934] reads 13.78%; that for `N=C(N)NN=CC(=O)Nc1cc([N+](=O)[O-])cc([N+](=O)[O-])c1` [TCMDC-137446], 15.96%; that for `Cc1nc(N)nc(N)c1-c1cc(Cl)c(N)c(Cl)c1` [TCMDC-137386], -88.48%.
The result for `Cc1cc2c(cc1C(F)(F)F)N(C(=O)Nc1cccc(C(=O)NC3CCN(Cc4ccccc4)CC3)c1)CC2` [TCMDC-139972] reads -14.42%; that for `C=C[C@H]1CN2CC[C@H]1C[C@H]2[C@H](O)c1ccnc2ccccc12` [TCMDC-123934], 4.056%; that for `COc1ccc2nccc([C@@H](O)CN3CCC(NCc4cnc5c(c4)NC(=O)CS5)C(F)C3)c2c1` (stereo partly shown) [TCMDC-141716], 19.26%.
On to `Cc1ccc2nc(-c3ccc(C(=O)NC4CCN(Cc5ccccc5)CC4)s3)[nH]c2c1` [TCMDC-140399], for which the “% Inhibition” value is recorded as -1.012%.
For the compound `Cc1ccc2nc(-c3cc(-c4cccc(CCN5CCOCC5)c4)cnc3N)[nH]c2c1` [TCMDC-133136], the “% Inhibition” value is -33.78%.
Consider `CNC(=O)/C=C/c1cc(NC(=O)Nc2cc(C)nc3c(F)cccc23)ccc1OC` [TCMDC-140324], for which the “% Inhibition” value stood at -6.922%.
In the case of `CCCCN(CCCC)C(=Nc1cccc(Cl)c1Cl)Nc1ccc(C#N)cc1O` [TCMDC-140226] it was -14.17%; in that of `CC[C@H]1CN2CC[C@H]1C[C@H]2[C@H](O)c1cc(N2CCCC2)nc2ccc(OC)cc12` [TCMDC-141217], -33.27%; in that of `CCN(CC)CCN(CCCc1ccc(-c2ccc(C(F)(F)F)cc2)cc1)C(=O)Cn1c(CCc2cccc(F)c2F)nc(=O)c2c1CCC2` [TCMDC-140984], 42.45%.
The result for `CC[C@H](N=C(Nc1ccc(C#N)cc1O)Nc1cccc(Cl)c1Cl)c1ccccc1` [TCMDC-140225] reads 74.86%.
In the case of `CC(=O)Nc1cccc(C(=O)Nc2cccc(-c3ccc(-c4nc5c(C)cccc5[nH]4)cc3)c2)c1` [TCMDC-132136] it was -12.3%; in that of `CC1(C)NC(N)=NC(=N)N1OCc1ccc2ccccc2c1CON1C(=N)N=C(N)NC1(C)C` [TCMDC-131631], -34.98%.
Turning to `CC(C)(C)c1ccc(N2C(N)=NC(N)=NC2(C)C)cc1Cl` [TCMDC-137710], the “% Inhibition” value is 44.95%.
In the case of `COc1cccc(Nc2nc(C)cc(NC3CCCC3)n2)c1` [TCMDC-133464] it was 31.06%; in that of `O=C(/C=C/c1ccc(Cl)cc1)NCCCCCN1CCCN(C(=O)Nc2ccc(F)c(Cl)c2)CC1` [TCMDC-136101], -6.119%.
Regarding `Cc1cc(NC(=O)NCCN2CCC(NC(=O)c3ccc(C(F)(F)F)cc3)CC2)c2ccccc2n1` [TCMDC-136174], the “% Inhibition” value is -43.73%.
The result for `CCc1cc(CNC2CCN(CCc3c(F)cnc4ccc(OC)nc34)CC2)cc2c1OCCO2` [TCMDC-136290] reads 31.48%.
For `CC(O)CNc1nc2ccccc2n1CC(=O)Nc1cccc(C(=O)Nc2cccc(C(F)(F)F)c2)c1` (stereo not shown) [TCMDC-124335], the “% Inhibition” value was determined as 86.13%.
Turning to `NC(=O)C1CCN(Cc2ccc(-c3cccc(-c4nc5ccc(F)cc5[nH]4)c3)cc2)CC1` [TCMDC-132689], the “% Inhibition” value amounted to -35.18%.
In the case of `COc1ccc2nccc([C@@H](O)CN3CCC(NCc4cc5sccc5nc4C(F)(F)F)CC3)c2c1` [TCMDC-141152] it was 4.239%.
Take `Cc1[nH]c(C)c(-c2cccc(-c3ccc(OC(F)(F)F)cc3)c2)c(=O)c1Br` [TCMDC-135303]: the “% Inhibition” value stood at 76.13%.
`CN1CCC(Oc2ccc(CN3CC[C@H](NC(=O)c4cccc(C#N)c4)C3)c3ccccc23)C1` (stereo partly shown) [TCMDC-135277]: the “% Inhibition” value was found to be 88.31%.
Regarding `CC1(C)CCNc2cc(NC(=O)c3ccc(-c4ncccc4C(F)(F)F)cc3)ccc21` [TCMDC-133353], the “% Inhibition” value worked out at 8.36%.
The result for `COc1ccc2nccc([C@@H](O)CN3CCC(NCc4nc5c(cc4Cl)OCC(=O)N5)C(F)C3)c2c1` (stereo partly drawn) [TCMDC-141722] reads 15.19%.
In the case of `O=[N+]([O-])c1cc(C(c2ccc(O)c([N+](=O)[O-])c2)C(Cl)(Cl)Cl)ccc1O` [TCMDC-124158] it was 25.13%; in that of `CC(CN1CCN(C)CC1)C(=O)Nc1ccc(-c2cccc(-c3nc4ccccc4[nH]3)c2)cc1` (stereo not shown) [TCMDC-137139], 81.76%.
The result for `Cc1cc2ccccc2n1CC(=O)N1CC(C(=O)N2CCCCC2)Oc2ccccc21` (stereo not shown) [TCMDC-125253] reads 84.5%; that for `COc1cccc(C(=O)Nc2ccc(S(=O)(=O)c3cc4c(cc3OC)CCN(C)CC4)cc2)c1` [TCMDC-133790], 79.19%.
For `Cc1cc(N[C@@H](Cc2ccccc2)C(=O)NCCOc2ccccc2)nc(NCc2ccccc2C)n1` [TCMDC-134906], the “% Inhibition” value was -0.6796%.
In the case of `CC1C(c2cccc(Cl)c2)OCC(C)(C)N1C(=O)CCN1CCCCC1` (stereo not shown) [TCMDC-137873] it was -11.63%; in that of `O=C(/C=C/c1ccccc1Cl)NC1CCC(CN2CCC(c3c[nH]c4ccncc34)CC2)CC1` (stereo not shown) [TCMDC-140110], 79.76%; in that of `O=C(CCC1CCCCC1)NCCNc1cccc2ccccc12` [TCMDC-124017], 107.9%.
For the compound `COc1ccc(CCNC(=O)c2cnc3c(c2)nc(-c2cnc(-c4ccccc4)[nH]2)n3CCc2cnc[nH]2)cc1` [TCMDC-139689], the “% Inhibition” value was -21.36%.
The result for `CCNc1cc(C(=O)N[C@@H](Cc2cc(F)cc(F)c2)[C@H](O)CNCc2cccc(C(F)(F)F)c2)cc(N2CCCCS2(=O)=O)c1` [TCMDC-134678] reads -1.763%; that for `COc1cc(F)c2ncc(Cl)c(CCN3CCC(NCc4ccc5c(n4)NC(=O)CS5)CC3)c2c1` [TCMDC-134318], 94.95%; that for `CC1(C)N=C(N)N=C(N)N1OCOc1ccc(Cl)cc1` [TCMDC-131734], 26.86%.
In the case of `Cc1[nH]c2ccc(-c3ccc(OC(F)(F)F)cc3)cc2c(=O)c1C#N` [TCMDC-136129] it was 23.98%; in that of `O=C(Nc1ccc(Cl)cc1)Nc1ccc(-c2cccc(-c3nc4ccc(F)cc4[nH]3)c2)cc1` [TCMDC-133186], -8.569%; in that of `Cc1noc(=O)c2ccc(NC(=O)C(O)(CSc3ccccc3)CC(C)C)cc12` (stereo not drawn) [TCMDC-135222], 46.49%.
`CC(C)CNCc1cccc(-c2cccc(CNCCCN3CCN(C)CC3)c2)c1` [TCMDC-140483]: the “% Inhibition” value is given as 101.9%.
For `O=C(CC1SC(N2N=C(c3cccs3)CC2c2ccccc2)=NC1=O)Nc1ccccc1F` (stereo not shown) [TCMDC-124761], the “% Inhibition” value was 0.7985%.
Take `CCC(C)CN1CCN(c2cc(NC(=O)c3cccs3)ccn2)C(C)C1` (stereo not shown) [TCMDC-134995]: the “% Inhibition” value is reported as 14.25%.
The result for `O=C(NCCN1CCCC1)c1ccc(-c2ccc(-c3nc4cc(C(F)(F)F)ccc4[nH]3)s2)cc1` [TCMDC-132315] reads 12.27%; that for `CC(C)(C)C(C)(C)Cc1ccc(O)c(CN2CCN(c3ccccc3)CC2)c1` [TCMDC-125678], -31.97%; that for `COc1ccccc1C1CC(c2ccccc2)=NN1C(=O)c1ccccc1` (stereo not shown) [TCMDC-123702], 28.29%.
The result for `CCc1cn(C)c2c(N3CCCC3=O)cc(C(=O)N[C@@H](Cc3ccccc3)[C@H](O)CNC(C)(C)c3cccc(OC)c3)cc12` [TCMDC-135196] reads 90.21%; that for `O=C(/C=C/c1cccc(C(F)(F)F)c1)NCCCCCN1CCN(C(=O)Nc2ccc(Cl)c(Cl)c2)CC1` [TCMDC-135794], -9.962%.
In the case of `CCN(CCCN1CCCCC1)c1cc(C)nc(Nc2ccc(Cl)c(C(F)(F)F)c2)n1` [TCMDC-132439] it was 56.88%; in that of `Cn1c(Nc2cc(C(C)(C)C)on2)nc2cc(Nc3ccnc(Nc4ccc(CS(C)(=O)=O)cc4)n3)ccc21` [TCMDC-141890], 82.06%.
For `CN(C)c1ccc(-c2csc(C(=O)NCC3CCN(Cc4cccc(C(F)(F)F)c4)C3)c2)cc1` (stereo not shown) [TCMDC-134486], the “% Inhibition” value is 49.29%.
The result for `CC(C)(C)c1nn(-c2ccc(Cl)cc2)c2[nH]c(=O)c(CNCc3cccs3)cc12` [TCMDC-123908] reads 55.18%; that for `CNc1ccc(CNCc2ccc(-c3ccc(-c4nc5cccc(C)c5[nH]4)cc3)cc2)cc1.O=C(O)C(F)(F)F` [TCMDC-132984], 83.67%.
`Oc1c(Br)cc2oc3c(c2c1CNCc1ccccc1)CCCC3` [TCMDC-124248]: the “% Inhibition” value is listed as 19.71%.
The result for `CC1CC1C(=O)NC1CCN(CC2(c3ccccc3)CCCCC2)CC1` (stereo not shown) [TCMDC-124831] reads 61.7%.
The result for `COc1cc2c(Nc3ccc(Br)cc3F)ncnc2cc1OCC1CCN(C)CC1` [TCMDC-123476] reads 19.55%; that for `O=C(Nc1ccc(OC(F)(F)F)cc1)Nc1ccc([N+](=O)[O-])cc1` [TCMDC-123714], -87.78%; that for `CC(C)(C)c1ccccc1OCCCON1C(N)=NC(N)=NC1(C)C` [TCMDC-131751], 48.16%.
